Assay outcomes deposited in PubChem BioAssay by National Center for Advancing Translational Sciences (NCATS).
Hits are enriched below; roughly 12% of the tested compounds scored in any of these assays.
G9a inh – G9a (human) methyltransferase inhibition; 350,000 compounds, 8.8% hits; Potency, µM (titrated, usually from 102 µM), for the others: at the top dose activity, negative = inhibition, hits mostly inhibitors; AID 504332; Q96KQ7; G9a H3K9 monomethylation, AlphaScreen, 2 h; further: on the % scale 0 is the no-effect control and ±100 the full control effect; nearly all actives have a fitted effect of over 75% in size
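G9a (20 nM) preincubated 15 min RT with compounds, then 500 nM biotinylated H3K9 peptide and 20 uM SAM added; 2 h RT reaction. Monomethyl-H3K9 product detected by AlphaScreen with anti-H3K9me1 antibody, streptavidin donor and anti-rabbit IgG acceptor beads.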
HP1b binding inh – inhibitors of HP1-beta chromodomain binding to methylated histone tails | P83916 | AlphaScreen HP1-beta / biotin-H3K9me3 peptide binding | Potency, µM (titrated, usually from 114 µM), without a hit: top-dose activity change, negative = inhibition, hits mostly inhibitors | 390,000 compounds, 0.56% hits; further: nearly all actives have a fitted effect of over 70% in size
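HP1-beta protein (50 nM final) preincubated 30 min at room temperature with biotinylated H3(1-18)K9me3 peptide (50 nM) in PBS pH 7.4, 0.01% Tween-20, then compound added for 30 min. AlphaScreen streptavidin donor/nickel chelate acceptor beads (10 ug/mL final), 30 min dark, luminescence read.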
PLK1 PBD block – blocks phosphopeptide binding to human PLK1 polo-box domain. P53350. Plk1 PBD binding of FITC phosphopeptide, fluorescence polarization. Potency, µM, without a hit: max response, negative = inhibition, most hits filed as inhibitors. 360,000 compounds, 2.8% hits. AID 720504; further: series mostly up to about 57 µM; on the % scale 0 is the no-effect control and ±100 the full control effect; nearly all actives have a fitted effect of over 65% in size
JMJD2A Tudor inh – inhibitors of human JMJD2A Tudor domain | AlphaScreen JMJD2A-Tudor / H3K4me3 peptide binding | Potency, µM (doses to about 114 µM), inactives show at the highest dose activity change, negative = inhibition, usual class: inhibitors | 390,000 compounds, 4.4% hits; further: on the % scale 0 is the no-effect control and ±100 the full control effect; nearly all actives have a fitted effect of over 50% in size
Sfp inh – blocks B. subtilis Sfp PPTase activity; Potency, µM, for inactives: largest response in the series, negative = inhibition, most hits filed as inhibitors; AID 1490; Q9F4F7; 310,000 compounds, 3.5% hits; Biochemical Sfp PPTase activity, qHTS;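 further: the enzyme is Sfp with the accession as filed and its product quenches rhodamine fluorescence; 0% = enzyme reaction without inhibitor and -100% = no enzyme wells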
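Step 1, compound plus 15 nM Sfp-PPTase, 15 min, room temperature. Step 2, add rhodamine-CoA (5 uM) and BHQ-2-YbbR (12.5 uM). Step 3, read 525/598 nm fluorescence at 0 and 30 min.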
BAZ2B inh – BAZ2B (human) inhibition; Q9UIF8; AlphaScreen BAZ2B-H3K14Ac peptide displacement; Potency, µM (top dose mostly 114 µM), for inactives: at the highest dose activity change, negative = inhibition, actives largely listed as inhibitors; 360,000 compounds, 4.4% hits; AID 504333; further: on the % scale 0 is the no-effect control and ±100 the full control effect; nearly all actives have a fitted effect of over 60% in size
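Multi-concentration screen (max 110 uM) measuring displacement of acetylated histone H3 peptide from BAZ2B by AlphaScreen, using 50 nM protein, 50 nM peptide and 10 ug/mL streptavidin donor plus Ni-chelate acceptor beads.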
Starred values were filed as active, the others as inactive; [ ] = dose if it differs, or a comment. The call rests on the fitted dose curve; in most records, active means well fitted curve in the direction sought with a large enough effect; inconclusive means small, poorly fitted or top-dose-only effect, or another doubt; inactive means no such curve, though single readings can be large; an effect the other way counts as inactive or inconclusive. Potency means the concentration at half of the fitted maximal effect.

How did CO/N=C/C=C1/N(C)c2ccccc2C1(C)C do in these assays?
G9a inh: 50.1µM*; HP1b binding inh: 15.8%; PLK1 PBD block: -11.6%; JMJD2A Tudor inh: -13.4%; Sfp inh: 13.5%; BAZ2B inh: inconclusive

Results for COc1ccccc1-c1nn(CCC(=O)Nc2cccc(C(C)=O)c2)c2nc(C)cc(C)c12 ?
G9a inh: -0.4%[59 µM]; HP1b binding inh: 27.0%; JMJD2A Tudor inh: -9.1%; BAZ2B inh: -17.8%

How did COC(=O)c1c(NC(=O)C2CCCO2)sc2c1CCC2 (centres undefined) do in these assays?
G9a inh: -9.7%[59 µM]; HP1b binding inh: 1.5%; PLK1 PBD block: -5.0%; JMJD2A Tudor inh: -17.0%; Sfp inh: -15.6%; BAZ2B inh: -4.2%

Results for COc1cc2c(cc1OC)CN(Cc1cc(=O)oc3cc(C)c(C)cc13)CC2 ?
G9a inh: 7.94µM*; HP1b binding inh: 34.6%; PLK1 PBD block: -3.3%; JMJD2A Tudor inh: -22.2%; Sfp inh: -9.2%; BAZ2B inh: -9.0%

How did O=[N+]([O-])c1ccc(N=Nc2c(Cl)cc(O)cc2Cl)cc1 do in these assays?
G9a inh: 10µM*; HP1b binding inh: 12.6µM*; PLK1 PBD block: inconclusive; JMJD2A Tudor inh: 11.2µM*; Sfp inh: 4.8%; BAZ2B inh: 8.91µM*

What do the screens show for `O=[N+]([O-])c1ccc(O)c(/C=N/Nc2nn[nH]n2)c1`?
G9a inh: -2.3%; HP1b binding inh: 37.4%; PLK1 PBD block: -16.2%; JMJD2A Tudor inh: 10µM*; Sfp inh: 14.3%; BAZ2B inh: 6.31µM*

Results for CCNC(=O)Nc1ccc(-n2nc(C)c(C(=O)OCC)c2C)nc1 ?
G9a inh: -0.9%; HP1b binding inh: 0.2%; PLK1 PBD block: 15µM*; JMJD2A Tudor inh: 20µM*; Sfp inh: 7.6%; BAZ2B inh: -21.0%

What do the screens show for `Cc1ccc(C(C(=O)Nc2ccc3c(c2)OCO3)N(C)C(=O)Cc2c[nH]c3ccccc23)cc1` (centres undefined)?
G9a inh: 39.8µM*; HP1b binding inh: -15.2%; PLK1 PBD block: -10.5%; JMJD2A Tudor inh: inconclusive; Sfp inh: 6.8%; BAZ2B inh: inconclusive

What do the screens show for `CC(C)(C)C(=O)Nc1nc2c(s1)CN(Cc1ccccc1)CC2`?
G9a inh: 17.8µM*; HP1b binding inh: 5.3%; PLK1 PBD block: -14.6%; JMJD2A Tudor inh: -17.3%[11.4 µM]; Sfp inh: -27.0%; BAZ2B inh: -32.6%

Results for C=CCSc1nccc(-c2nn(-c3ccc(C)cc3)ccc2=O)n1 ?
G9a inh: 50.1µM*; HP1b binding inh: 49.4%; PLK1 PBD block: -10.2%; JMJD2A Tudor inh: -17.2%; Sfp inh: -1.6%; BAZ2B inh: -3.6%

How did COc1cc(OC)c(OC)cc1/C=N/NC(=S)NCCN1CCOCC1 do in these assays?
G9a inh: -23.2%; HP1b binding inh: 12.7%; PLK1 PBD block: -3.3%; JMJD2A Tudor inh: -17.3%; Sfp inh: -82.7%; BAZ2B inh: -32.5%

What do the screens show for `O=C(O)C(CCCCN1C(=O)c2ccccc2C1=O)N1C(=O)c2ccccc2C1=O` (centres undefined)?
G9a inh: inconclusive; HP1b binding inh: 46.3%; PLK1 PBD block: -2.9%; JMJD2A Tudor inh: -7.6%; Sfp inh: -3.9%; BAZ2B inh: 89.1µM*

How did CN1CCCC1CCNc1ncnc2ccc(-c3ccc4c(c3)OCO4)cc12 (centres undefined) do in these assays?
JMJD2A Tudor inh: -27.7%

How did CCCCCCNC(=O)CC(NS(=O)(=O)c1ccc(NC(C)=O)cc1)C(C)C (centres undefined) do in these assays?
G9a inh: 39.8µM*; HP1b binding inh: 44.0%; PLK1 PBD block: -7.8%; JMJD2A Tudor inh: -2.9%; Sfp inh: 8.9%; BAZ2B inh: 1.6%

How did CCCCCCCCS(=O)c1sc2nc3c(cc2c1N)CCCC3 (centres undefined) do in these assays?
HP1b binding inh: 21.7%; PLK1 PBD block: inconclusive; JMJD2A Tudor inh: -14.2%[57.1 µM]

How did COc1ccc(NC(=O)N2CCCC2C(=O)Nc2ccc(C)cc2C)cc1 (centres undefined) do in these assays?
G9a inh: 20.4%; HP1b binding inh: 57.4%; PLK1 PBD block: 2.9%; JMJD2A Tudor inh: 0.0%; Sfp inh: 8.9%; BAZ2B inh: -16.2%

Results for CCOc1ccc(S(=O)(=O)NNS(=O)(=O)c2ccc(C)cc2C)cc1 ?
G9a inh: 3.55µM*; HP1b binding inh: 43.1%; PLK1 PBD block: -15.0%; JMJD2A Tudor inh: -17.8%; Sfp inh: 79.4µM*; BAZ2B inh: -23.6%

Results for CNC(=O)[C@]1(C)C[C@H]1[C@H](NC(=O)[C@]1(C)C[C@H]1[C@H](NC(=O)[C@]1(C)C[C@H]1[C@H](NC(=O)[C@]1(C)C[C@H]1[C@H](NC(=O)OCc1ccccc1)c1ccccc1)c1ccccc1)c1ccccc1)c1ccccc1 ?
Sfp inh: 15.4%

Results for COc1ccc(C)cc1Nc1n[n+](-c2ccccc2)c(-c2c(OC)ccc3ccccc23)s1 ?
G9a inh: 20.8%[2.33 µM]; HP1b binding inh: -16.1%; PLK1 PBD block: -19.1%; JMJD2A Tudor inh: inconclusive; BAZ2B inh: inconclusive

How did Cc1c(C(=O)c2ccccc2)c2ccccn2c1CCC#N do in these assays?
G9a inh: inconclusive; HP1b binding inh: 54.4%; PLK1 PBD block: -20.4%; JMJD2A Tudor inh: -8.8%[11.4 µM]; Sfp inh: 13.7%; BAZ2B inh: -36.8%

What do the screens show for `Cn1nc(Cc2n[nH]c(=S)n2C)c2ccccc2c1=O`?
HP1b binding inh: 31.5%; PLK1 PBD block: -0.8%; JMJD2A Tudor inh: 3.98µM*; Sfp inh: 1.6%; BAZ2B inh: 0.5%

What do the screens show for `Cc1cc(C)nc(SCc2ccc(C(=O)N/N=C/c3ccco3)cc2)n1`?
G9a inh: 39.8µM*; HP1b binding inh: 13.5%; PLK1 PBD block: -14.4%; JMJD2A Tudor inh: -28.4%; Sfp inh: inconclusive; BAZ2B inh: inconclusive

What do the screens show for `COc1cc(C2/C(=C(\O)c3ccc4c(c3)OCCO4)C(=O)C(=O)N2Cc2ccco2)ccc1O` (centres undefined)?
G9a inh: 50.1µM*; HP1b binding inh: 4.6%; PLK1 PBD block: -6.6%; JMJD2A Tudor inh: -29.0%; Sfp inh: 3.7%; BAZ2B inh: -34.1%

Results for CCC(C(=O)NC1C(=O)N2C(C(=O)O)=C(CSc3nnc(C)s3)CSC12)c1ccccc1 (centres undefined) ?
G9a inh: inconclusive; HP1b binding inh: 18.5%; PLK1 PBD block: 23.8µM*; JMJD2A Tudor inh: inconclusive; BAZ2B inh: -26.3%

What do the screens show for `O=C(O)C(O)Cc1c[nH]c2ccccc12` (centres undefined)?
G9a inh: -13.2%; HP1b binding inh: 12.1%; PLK1 PBD block: -11.6%; JMJD2A Tudor inh: -20.4%; Sfp inh: -3.1%; BAZ2B inh: -4.9%

How did CC(=O)N1CCC[C@@]2(CCN(Cc3nccs3)C2)C1 do in these assays?
G9a inh: 9.2%[12.7 µM]; Sfp inh: 14.6%
